This is part of a sample that, as a whole, favours compounds with a hit. Of some 83,000 tested, about 20% had one in any assay.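 The test compound was applied at a single concentration to cells in 96-well plates for 48 hours, and percent growth was recorded.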 Unmarked numbers belong to inactive results. Activity calls are given as the source filed them. The calls were made as follows: active = growth percent below 10; inactive = the rest.

The values below come from PubChem BioAssay (NCI).

Among the test systems are SR leukemia; RPMI-8226 leukemia; OVCAR-8 ovarian; OVCAR-5 ovarian; OVCAR-4 ovarian; SK-OV-3 ovarian; OVCAR-3 ovarian; HS 578T breast; NCI/ADR-RES ovarian; IGROV1 ovarian.
What all share (assay): NCI-60 one-dose screen, 48 h (100 = growth as untreated, 0 = no growth, -100 = all killed)
Holding throughout (details): 10 µM

As to `C[C@H](NC(=O)[C@@H]1CSSC[C@@H](NC(=O)Cc2nc3ccccc3cc2O)C(=O)NCC(=O)N1C)c1ccccc1`, the growth is -3.15% (active) in the experiment with SR leukemia; 87.2% in the experiment with RPMI-8226 leukemia; 95.2% in the experiment with OVCAR-8 ovarian; 104% with OVCAR-5 ovarian; 63.6% in the experiment with OVCAR-4 ovarian; 88.4% in the experiment with SK-OV-3 ovarian. Besides, the results for the growth in the experiment with OVCAR-3 ovarian, in the experiment on HS 578T breast and with NCI/ADR-RES ovarian were 99%, 94.2% and 101%, respectively.

With `O=C(COc1ccc(-c2nc3ccccc3[nH]2)cc1)N=Nc1c(O)[nH]c2ccccc12`, the growth in the experiment with SR leukemia was 1.13% (active); in the experiment with RPMI-8226 leukemia it was 71.5%; with OVCAR-8 ovarian, 78.4%; with OVCAR-5 ovarian, 116%; with OVCAR-4 ovarian it was 15.5%; with SK-OV-3 ovarian, 105%. Further, the values for the growth with OVCAR-3 ovarian, in the experiment with HS 578T breast and in the experiment with NCI/ADR-RES ovarian were 62.5%, 103% and 108%, respectively.

As for `N=C(N)c1ccc(-c2ccc(-c3ccccc3)s2)cc1F`, the growth was -11.6% (active) with SR leukemia; -60.2% (active) with RPMI-8226 leukemia; -32.9% (active) in the experiment with OVCAR-8 ovarian; -96.8% (active) with OVCAR-5 ovarian; -57.2% (active) with OVCAR-4 ovarian; -51.2% (active) with IGROV1 ovarian. In addition, the growth in the experiment with OVCAR-3 ovarian was -94.6% (active); in the experiment on HS 578T breast, -41.6% (active); in the experiment on NCI/ADR-RES ovarian it was -50.8% (active).

In the case of `Nc1ccn([C@@H]2O[C@H](COP(=O)(O)O[C@@H]3C[C@H](n4cc(F)c(=O)[nH]c4=O)O[C@@H]3COP(=O)(O)O[C@@H]3C[C@H](n4cc(F)c(=O)[nH]c4=O)O[C@@H]3COP(=O)(O)O[C@@H]3C[C@H](n4cc(F)c(=O)[nH]c4=O)O[C@@H]3COP(=O)(O)O[C@@H]3C[C@H](n4cc(F)c(=O)[nH]c4=O)O[C@@H]3COP(=O)(O)O[C@@H]3C[C@H](n4cc(F)c(=O)[nH]c4=O)O[C@@H]3COP(=O)(O)O[C@@H]3C[C@H](n4cc(F)c(=O)[nH]c4=O)O[C@@H]3COP(=O)(O)O[C@@H]3C[C@H](n4cc(F)c(=O)[nH]c4=O)O[C@@H]3COP(=O)(O)O[C@@H]3C[C@H](n4cc(F)c(=O)[nH]c4=O)O[C@@H]3COP(=O)(O)O[C@@H]3C[C@H](n4cc(F)c(=O)[nH]c4=O)O[C@@H]3COP(=O)(O)O[C@@H]3C[C@H](n4cc(F)c(=O)[nH]c4=O)O[C@@H]3COP(=O)(O)OCCOCCOCCOCCOCCOCCO)[C@H](O)C2O)c(=O)n1` (stereo partly specified), the growth was 44.3% with SR leukemia; 50.1% in the experiment on RPMI-8226 leukemia; 40.7% in the experiment with OVCAR-8 ovarian; 89.9% in the experiment with OVCAR-5 ovarian; 84% in the experiment with OVCAR-4 ovarian; 32% with SK-OV-3 ovarian. Also, the growth was 64.5% with OVCAR-3 ovarian, 111% in the experiment with HS 578T breast and 39.5% in the experiment with NCI/ADR-RES ovarian.

For the compound `Cc1cccc2c(Nc3ccc(NS(C)(=O)=O)cc3)c3ccc([N+](=O)[O-])cc3nc12`, the growth in the experiment on SR leukemia is 2.56% (active); in the experiment on RPMI-8226 leukemia it was 0.668% (active); in the experiment on OVCAR-8 ovarian, 2.24% (active); in the experiment on OVCAR-5 ovarian, 49.9%; in the experiment on OVCAR-4 ovarian, 16.6%; in the experiment with SK-OV-3 ovarian, 38.3%. Further, the growth is -28.9% (active) in the experiment on OVCAR-3 ovarian, 56.6% with HS 578T breast and 66.6% in the experiment with NCI/ADR-RES ovarian.

For `COc1ccc(C2C=C(c3ccc(Cl)c(Cl)c3)N=C3SC(C)=CN32)cc1` (stereo unspecified), the growth is 9.84% (active) with SR leukemia; 18% in the experiment with RPMI-8226 leukemia; 94% in the experiment on OVCAR-8 ovarian; 102% in the experiment with OVCAR-5 ovarian; 91.3% in the experiment on OVCAR-4 ovarian; 109% with SK-OV-3 ovarian. Moreover, the growth in the experiment on OVCAR-3 ovarian was 95.5%; in the experiment with HS 578T breast it was 105%; in the experiment on NCI/ADR-RES ovarian, 107%.

As for `CC(=O)Nc1ccc(Sc2ccc(NC(C)=O)cc2)cc1`, the growth in the experiment on SR leukemia was 92.9%; in the experiment on RPMI-8226 leukemia, 99%; with OVCAR-8 ovarian it was 94.7%; in the experiment on OVCAR-5 ovarian it was 95.8%; with OVCAR-4 ovarian, 102%; in the experiment on SK-OV-3 ovarian, 82%. In addition, the growth in the experiment on OVCAR-3 ovarian is 102%; in the experiment with HS 578T breast, 104%; in the experiment on NCI/ADR-RES ovarian it was 95.7%.

On to `COc1ccc(-c2nnc(SC/C(=N\O)c3ccccc3)o2)cc1`, for which the growth is 100% in the experiment with SR leukemia; 88.8% with RPMI-8226 leukemia; 107% in the experiment with OVCAR-8 ovarian; 108% with OVCAR-5 ovarian; 104% in the experiment with OVCAR-4 ovarian; 87.9% in the experiment on SK-OV-3 ovarian. Moreover, the values for the growth in the experiment with OVCAR-3 ovarian, in the experiment with HS 578T breast and in the experiment on NCI/ADR-RES ovarian were 99.1%, 94% and 91.2%, respectively.

Turning to `O=S(=O)(NC1c2ccccc2Oc2ccccc21)c1cc(Cl)ccc1Cl`, the growth in the experiment on SR leukemia was 66.8%; with RPMI-8226 leukemia, 96.7%; in the experiment on OVCAR-8 ovarian it was 93.5%; in the experiment with OVCAR-5 ovarian it was 109%; in the experiment with OVCAR-4 ovarian, 80.9%; with SK-OV-3 ovarian it was 98.1%. The growth with OVCAR-3 ovarian is 98.7%; with HS 578T breast it was 102%; in the experiment with NCI/ADR-RES ovarian, 93.5%.

`Oc1ccc(Cn2cc3c(c2-c2ccccc2)CCc2cnoc2-3)cc1`: the growth in the experiment with SR leukemia is 76.8%; in the experiment on RPMI-8226 leukemia it was 82.1%; in the experiment on OVCAR-8 ovarian it was 100%; in the experiment on OVCAR-5 ovarian it was 105%; in the experiment with OVCAR-4 ovarian, 95.8%; with SK-OV-3 ovarian, 94.4%. Moreover, the growth is 107% in the experiment with OVCAR-3 ovarian, 106% in the experiment with HS 578T breast and 86.2% in the experiment on NCI/ADR-RES ovarian.

On to `CN(C)c1ccc2c(c1)OC(N)=C(C#N)C2c1ccc2c(c1)CCO2` (stereo unspecified), for which the growth is 38.2% with SR leukemia; 32.9% in the experiment with RPMI-8226 leukemia; 24.1% in the experiment with OVCAR-8 ovarian; 57.2% with OVCAR-5 ovarian; 48.3% with OVCAR-4 ovarian; 32.2% with SK-OV-3 ovarian. Besides, the growth in the experiment on OVCAR-3 ovarian was -3.4% (active); in the experiment with HS 578T breast, 23.1%; in the experiment on NCI/ADR-RES ovarian it was 3% (active).

For `COc1ccc(C2C=C(c3ccc(OC)c(OC)c3)N=C3SC=CN32)c(Br)c1` (stereo unspecified), the growth in the experiment with SR leukemia was -14.8% (active); with RPMI-8226 leukemia, -12.4% (active); with OVCAR-8 ovarian, 66.2%; in the experiment on OVCAR-5 ovarian, 102%; with OVCAR-4 ovarian it was 62.5%; in the experiment with SK-OV-3 ovarian, 101%. Also, the values for the growth in the experiment on OVCAR-3 ovarian, in the experiment on HS 578T breast and with NCI/ADR-RES ovarian were 56.9%, 90.4% and 78.2%, respectively.

Consider `O=C(NCCc1nccs1)c1cnc2c(S)cccc2c1`, for which the growth in the experiment with SR leukemia is 14.6%; in the experiment on RPMI-8226 leukemia, 26.2%; with OVCAR-8 ovarian, 29.3%; in the experiment on OVCAR-5 ovarian, 75.2%; with OVCAR-4 ovarian, 27.1%; in the experiment with SK-OV-3 ovarian, 20.1%. The results for the growth with OVCAR-3 ovarian, in the experiment with HS 578T breast and with NCI/ADR-RES ovarian were 5.69% (active), 21.5% and 5.32% (active), respectively.

For the compound `CCOC(=O)c1sc(NC(=O)c2cc(OC)c(OC)c(OC)c2)nc1C`, the growth with SR leukemia was 79%; in the experiment with RPMI-8226 leukemia, 83%; with OVCAR-8 ovarian it was 99.3%; in the experiment with OVCAR-5 ovarian it was 108%; in the experiment on OVCAR-4 ovarian it was 113%; in the experiment on SK-OV-3 ovarian it was 152%. Further, the growth in the experiment on OVCAR-3 ovarian is 103%; in the experiment with HS 578T breast, 80.8%; in the experiment with NCI/ADR-RES ovarian it was 103%.
